The record followed here is PubChem BioAssay AID781 (Emory University Molecular Libraries Screening Center, 2007).

As a reminder, the inhibition is the drop in the measured response relative to a control, in per cent.

The campaign covered roughly 220,000 compounds. About 1,600 (0.73%) were called active.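 The calls were made as follows: active = inhibition above about 70% (limit read from the data); inactive = the rest.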 The entries come from a sample that favours actives as a whole.

This experiment deals with 14-3-3 protein zeta/delta (Bos taurus) (UniProt P63103). The experiment is described as follows: disruptors of 14-3-3 zeta phospho-Bad complex – biochemical, TR-FRET, bovine 14-3-3 zeta, primary screen (AID 781).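 Also: 0% = full 14-3-3 plus peptide FRET controls and 100% = background without 14-3-3.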 Particulars: TR-FRET 14-3-3zeta/Dy647-pBad peptide displacement, 1 h; at 21.7 µM; hits give high values. (TR-FRET usually uses a lanthanide donor and a delayed reading to cut background.)
Sequence of 14-3-3 protein zeta/delta (Bos taurus) (P63103 whole entry, looked up): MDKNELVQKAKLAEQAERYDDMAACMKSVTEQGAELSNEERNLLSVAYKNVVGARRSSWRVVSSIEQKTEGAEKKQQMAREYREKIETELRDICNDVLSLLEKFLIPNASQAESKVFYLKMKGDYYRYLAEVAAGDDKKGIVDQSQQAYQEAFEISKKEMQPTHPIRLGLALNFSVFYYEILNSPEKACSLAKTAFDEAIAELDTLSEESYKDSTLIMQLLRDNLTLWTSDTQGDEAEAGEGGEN
Consider `FC(F)(F)c1nc(-c2ccccc2)ncc1-c1nnnn1-c1ccccc1`, for which the inhibition was 13.7% (inactive). With `S=C(NCCc1ccccc1)Nc1ccccc1` the figure was -1.72% (inactive). The figure for `Fc1ccccc1COc1ccccc1CNCc1ccncc1` is 75.9% (active); for `Cc1ccc(Nc2ccc(C(N)=O)cc2[N+](=O)[O-])cc1` it is 0.31% (inactive); for `COC(=O)Cc1nc2ccccc2[nH]1` it is 78.5% (active). With `c1ccc(COc2ccccc2CNCc2cccnc2)cc1`, the inhibition is 77.2% (active).

With `Cc1ccc(OCC(=O)Nc2ccc(S(=O)(=O)Nc3ccccn3)cc2)cc1`, the inhibition is -3.5% (inactive). The figure for `COc1ccc(-c2csc(NC(=O)c3ccc(N4C(=O)CCC4=O)cc3)n2)cc1OC` is -4.66% (inactive); for `Oc1ccccc1N1CCN(c2ncnc3sc(-c4ccccc4)cc23)CC1` it is -3.44% (inactive); for `Cc1cccc(C(=O)Nc2ccc(C(=O)/C=C/c3cccs3)cc2)c1` it is 14.9% (inactive). Consider `COc1cc(/C=N/N=C(\N)c2nonc2N)cc(OC)c1OC`, for which the inhibition was -22.2% (inactive). The figure for `COc1ccc(/C=C(\NC(=O)c2ccc(OCC(C)C)cc2)C(=O)OCc2ccco2)cc1` is 2.32% (inactive). With `CC(=O)Nc1ccc(S(=O)(=O)Nc2nccc(/C=C/c3ccccc3F)n2)cc1` the figure was -3.98% (inactive); with `COCc1cc(C)nc2sc3c(=O)n(-c4cccc5ccccc45)nnc3c12`, 5.95% (inactive). The figure for `S=c1[nH]nc(-c2ccco2)n1/N=C/c1ccccc1` is -2.42% (inactive); for `O=C(NCc1cccs1)c1cc(-c2ccccn2)nc2ccc(Br)cc12` it is 90.8% (active). `CC(=O)Nc1ccc(/C=N/Nc2ccc(C(=O)c3c(C)cc4ccccn34)cc2[N+](=O)[O-])cc1`: the inhibition is 84.9% (active). For `Cc1cc(NC(=O)OC(C)C)ccc1-c1ccc(NC(=O)OC(C)C)cc1C`, the inhibition is 12% (inactive).

For the compound `COc1ccc(N2CCN(Cc3ccc(Br)s3)CC2)cc1`, the inhibition was 79.9% (active).

For `CCOC(=O)CN(C(=O)COc1nc(C)cc(C)c1C#N)c1ccc(Cl)cc1`, the inhibition was -3.15% (inactive). Turning to `CCCCn1c(=S)[nH]c2ccccc2c1=O`, the inhibition is 10.7% (inactive). With `COc1ccc(NC(=S)N2CCc3cc(OC)c(OC)cc3C2)cc1` the figure was -0.16% (inactive); with `CCOC(=O)C1CCCCN1Cc1ccc(OC)c(OC)c1OC` (configuration not stated), 79.9% (active). The figure for `CC1CCC2(CC1)NC(=O)N(Cc1nnc(-c3cccs3)o1)C2=O` (configuration not stated) is 21.6% (inactive); for `COc1cc(OC)c(OC)cc1/C=N/Nc1ncnc2c1[nH]c1ccc(C)cc12` it is 94.3% (active); for `Cc1ccc(C)c(SCc2nc3sc(C(=O)O)c(C)c3c(=O)[nH]2)c1` it is 0.11% (inactive).

As to `Fc1ccc(N2CCN(Cc3cnc(Oc4ccc(Br)cc4)s3)CC2)cc1`, the inhibition was -11.7% (inactive). Turning to `CN1CCN(Cc2c(O)ccc3c2oc(=O)c2ccccc23)CC1`, the inhibition was 0.82% (inactive).

As to `COCc1c(N)c(C)nc(Cl)c1C#N`, the inhibition was -17% (inactive). As to `Cc1ccc(S(=O)(=O)/N=S(\C)C(C)C)cc1` (configuration not stated), the inhibition was 1.1% (inactive).

On to `O=S(=O)(NCC1CCCO1)c1ccc2ccccc2c1` (configuration not stated), for which the inhibition was 2.47% (inactive). The figure for `Cc1ccc(-c2nc(SCC(=O)Nc3ccccc3OC(F)F)c3c(C)c(C(=O)O)sc3n2)cc1` is 80.4% (active); for `NC(=O)c1c(NC(=O)CSc2nnc(-c3ccco3)n2N)sc2c1CCCC2` it is -2.7% (inactive); for `Cc1cc(OCCCCOc2ccc(C#N)cc2)ccc1[N+](=O)[O-]` it is -4.45% (inactive). The figure for `Cc1ccc2nc3n(c(=O)c2c1)CCC3` is -3.59% (inactive); for `Cc1cc(NC(=O)CSc2nc(C(C)C)nc3sc4c(c23)CCC(C)C4)no1` (configuration not stated) it is 2.28% (inactive). Consider `CCOC(=O)C1CCN(C(=O)/C=C/c2cc(OC)c(OC)c(OC)c2)CC1`, for which the inhibition is -11.5% (inactive).

Take `Cc1ccc2nc(SCc3cn4c(C)cc(C)nc4n3)[nH]c2c1`: the inhibition is -0.6% (inactive). The figure for `Cc1ccc2[nH]c3c(=O)n(Cc4ccccn4)cnc3c2c1` is -4.28% (inactive); for `Nc1nc(-c2sc3nc4c(cc3c2N)CCCC4)nc(N2CCOCC2)n1` it is -13.9% (inactive); for `COc1cc(NC(=O)c2cncc(-c3ccc(C#N)cc3)c2)cc(C(=O)Nc2cccc(C(F)(F)F)c2)c1` it is 23% (inactive). The figure for `CCN(c1ccccc1)S(=O)(=O)c1ccc(N)cc1` is 71.9% (active). The figure for `N/C(=N\OC(=O)Cc1ccc([N+](=O)[O-])cc1)c1ccccn1` is -17.6% (inactive); for `O=Cc1ccc(OCc2cn3ccccc3n2)cc1` it is -3.57% (inactive). As for `COc1ccc(Br)cc1CN1CCN(C(=O)c2cccc(OC)c2OC)CC1`, the inhibition was 81.3% (active). The figure for `CCOC(=O)C1CCN(S(=O)(=O)c2cc(F)ccc2OC)CC1` is -7.19% (inactive); for `CCN(c1ccccc1)S(=O)(=O)c1ccc(NC(=O)C(C)(C)C)cc1` it is 4.53% (inactive); for `COC(=O)c1c(C)oc(C)c1S(=O)(=O)Nc1ccc(C(C)C)cc1` it is 3.11% (inactive). With `COc1ccc(C(=O)N(Cc2ccc(N(C)C)cc2)C2CCS(=O)(=O)C2)cc1` (configuration not stated) the figure was -0.9% (inactive). With `O=[N+]([O-])c1cc(Cl)cc(/C=N/NC(=S)Nc2cc(S(=O)(=O)N3CCOCC3)ccc2Cl)c1O`, the inhibition is 50.2% (inactive). With `CNC(=O)NC(=O)CSc1nnc(-c2ccc(F)cc2)n1CC1CCCO1` (configuration not stated), the inhibition was -19.5% (inactive). The figure for `CC(=O)Nc1ccc(OCC(=O)NCc2ccc(C)cc2)cc1` is -8.65% (inactive). With `CCCCCC(=O)Nc1ccc(C(=O)N/N=C/c2ccc([N+](=O)[O-])cc2)cc1` the figure was -13.5% (inactive); with `CN1C(=O)/C(=N/OC(=O)c2ccccc2Br)c2ccccc21`, 9.1% (inactive); with `COC(=O)c1c(NC(=O)c2c(Cl)cnn2C)sc(C)c1C`, -11.9% (inactive).

As to `CN(C)CCNC(=O)Cc1ccc([N+](=O)[O-])cc1`, the inhibition was -6.79% (inactive). The figure for `CCc1cc2c(N3CCN(c4nnc(CC)s4)CC3)ncnc2s1` is 76.6% (active).

Regarding `CC(C)C(=O)NCc1cc(-c2ccc(Cl)cc2)no1`, the inhibition was 9.14% (inactive). For `O=C(c1ccco1)N1CCN(CCOc2ccccc2)CC1`, the inhibition is -0.94% (inactive). With `CCC(=O)Nc1ccc(S(=O)(=O)NCC2CCCO2)cc1` (configuration not stated) the figure was -9.79% (inactive); with `CCOC(=O)c1cc2c(=O)n3ccccc3nc2n(CC(C)C)c1=NC(=O)c1c(-c2c(F)cccc2Cl)noc1C`, -8.06% (inactive). The figure for `S=c1[nH]nc(-c2ccccc2)n1/N=C/c1c[nH]c2ccccc12` is -8.9% (inactive); for `Cn1c(-c2ccco2)nc2cc3ccccc3cc21` it is 75.6% (active); for `CCc1ccc(S(=O)(=O)NCC(O)COc2ccc(OC)cc2)cc1` (configuration not stated) it is -1.31% (inactive). Consider `Fc1ccccc1/C=N/n1c(-c2cccnc2)n[nH]c1=S`, for which the inhibition is 0.38% (inactive). For the compound `O=c1[nH]c(=S)[nH]c2[nH]c(=S)[nH]c12`, the inhibition was 73.3% (active). The figure for `COc1cccc(CN(C)CC(=O)Nc2sc3c(c2C#N)CCC3)c1` is -5.48% (inactive).
